# Assay results taken from the supplement of paper PMC10477191.
# ± gives the standard deviation of the averaged measurements.
# Key:
# Experiment in all cases: odor-evoked OSN spike response (post minus pre-stimulus); higher = stronger neuronal excitation
# Conditions in all cases: odor dilution: 10^-4
# [1] = test system: Drosophila ezoana antennal basiconic sensillum ab3
# Summary of the method: (§1)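 Spike frequency was compared between 1-second windows before and after each stimulus in Auto Spike software. That change, averaged over replicate sensilla, is the response. Each stimulus was a 500 ms air pulse over filter paper carrying 10 µl of odorant at 10^−4 in mineral oil or DMSO, delivered into a humidified, charcoal-filtered 1.5 l min^−1 stream. A tungsten electrode recorded at the base of antennal basiconic sensilla of restrained adult flies, with up to 3 sensilla per fly.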
# [2] = test system: Drosophila ezoana antennal basiconic sensillum ab1
# Summary of the method: as §1
# [3] = test system: Drosophila ezoana antennal basiconic sensillum ab9
# Summary of the method: as §1
# [4] = test system: Drosophila virilis antennal basiconic sensillum AB1
# Summary of the method: as §1
# [5] = test system: Drosophila virilis antennal basiconic sensillum AB3
# Summary of the method: as §1
# [6] = test system: Drosophila virilis antennal basiconic sensillum AB9
# Summary of the method: as §1
# [7] = test system: Drosophila virilis antennal basiconic sensillum AB7
# Summary of the method: as §1
# [8] = test system: Drosophila virilis antennal basiconic sensillum AB2
# Summary of the method: as §1
# [9] = test system: Drosophila ezoana antennal basiconic sensillum ab8
# Summary of the method: as §1
# [10] = test system: Drosophila ezoana antennal basiconic sensillum ab2
# Summary of the method: as §1
# [11] = test system: Drosophila virilis antennal basiconic sensillum AB11
# Summary of the method: as §1
# [12] = test system: Drosophila virilis antennal basiconic sensillum AB8
# Summary of the method: as §1
# [13] = test system: Drosophila virilis antennal basiconic sensillum AB6
# Summary of the method: as §1
# [14] = test system: Drosophila ezoana antennal basiconic sensillum ab4
# Summary of the method: as §1
structure (smiles),measurement,setting,value
CCCCCCCC(C)=O [2-nonanone],odor-evoked OSN spike response,[1],57.8 ± 38 spikes/s
CC(=O)C(C)O (stereo not given) [acetoin],odor-evoked OSN spike response,[2],79.9 ± 48 spikes/s
same,odor-evoked OSN spike response,[1],135 ± 51 spikes/s
same,odor-evoked OSN spike response,[3],57.3 ± 30 spikes/s
same,odor-evoked OSN spike response,[4],82.8 ± 39 spikes/s
same,odor-evoked OSN spike response,[5],226 ± 54 spikes/s
same,odor-evoked OSN spike response,[6],97.4 ± 24 spikes/s
"CC(O)C(C)O (stereo not given) [2,3-Butanediol]",odor-evoked OSN spike response,[2],68.2 ± 35 spikes/s
same,odor-evoked OSN spike response,[1],51.5 ± 25 spikes/s
same,odor-evoked OSN spike response,[4],71.5 ± 10 spikes/s
same,odor-evoked OSN spike response,[5],67.8 ± 30 spikes/s
same,odor-evoked OSN spike response,[7],66.2 ± 17 spikes/s
CCOC(C)=O [Ethyl acetate],odor-evoked OSN spike response,[2],56.4 ± 35 spikes/s
same,odor-evoked OSN spike response,[1],60.2 ± 27 spikes/s
same,odor-evoked OSN spike response,[4],69.2 ± 27 spikes/s
same,odor-evoked OSN spike response,[8],65 ± 20 spikes/s
COC(=O)c1ccccc1O [Methyl salicylate],odor-evoked OSN spike response,[2],52.1 ± 33 spikes/s
same,odor-evoked OSN spike response,[1],64.8 ± 22 spikes/s
same,odor-evoked OSN spike response,[4],49 ± 22 spikes/s
CC(C)=CCCC(C)=CC=O (mixture of isomers) [citral],odor-evoked OSN spike response,[1],52.2 ± 25 spikes/s
same,odor-evoked OSN spike response,[3],55.8 ± 30 spikes/s
CC(=O)c1ccccc1 [Acetophenone],odor-evoked OSN spike response,[9],71.8 ± 25 spikes/s
same,odor-evoked OSN spike response,[3],68.3 ± 26 spikes/s
C/C=C/C(=O)OCC [Ethyl crotonate],odor-evoked OSN spike response,[10],61.5 ± 39 spikes/s
same,odor-evoked OSN spike response,[3],50.1 ± 30 spikes/s
same,odor-evoked OSN spike response,[8],47.5 ± 26 spikes/s
CCCC(=O)OCc1ccccc1 [benzyl butyrate],odor-evoked OSN spike response,[10],43.7 ± 32 spikes/s
same,odor-evoked OSN spike response,[3],56.9 ± 30 spikes/s
same,odor-evoked OSN spike response,[8],58.8 ± 31 spikes/s
CC(C)OC(=O)c1ccccc1 [isopropyl benzoate],odor-evoked OSN spike response,[10],91.2 ± 45 spikes/s
same,odor-evoked OSN spike response,[1],54.9 ± 29 spikes/s
same,odor-evoked OSN spike response,[3],58.6 ± 20 spikes/s
same,odor-evoked OSN spike response,[11],54 ± 12 spikes/s
same,odor-evoked OSN spike response,[8],45.6 ± 23 spikes/s
CCC(=O)OCCC(C)C [Isopentyl propionate],odor-evoked OSN spike response,[9],79 ± 39 spikes/s
same,odor-evoked OSN spike response,[3],66.7 ± 31 spikes/s
same,odor-evoked OSN spike response,[12],56.8 ± 27 spikes/s
same,odor-evoked OSN spike response,[6],86.6 ± 27 spikes/s
CCCCCCCC(C)O (stereo not given) [2-nonanol],odor-evoked OSN spike response,[1],55 ± 26 spikes/s
CCCCCC(C)=O [2-heptanone],odor-evoked OSN spike response,[1],64.7 ± 28 spikes/s
same,odor-evoked OSN spike response,[9],54.2 ± 25 spikes/s
same,odor-evoked OSN spike response,[7],155 ± 25 spikes/s
C=CC(O)CCCCC (stereo not given) [1-octen-3-ol],odor-evoked OSN spike response,[9],118 ± 51 spikes/s
same,odor-evoked OSN spike response,[3],50.6 ± 26 spikes/s
same,odor-evoked OSN spike response,[13],114 ± 44 spikes/s
same,odor-evoked OSN spike response,[7],106 ± 11 spikes/s
same,odor-evoked OSN spike response,[12],113 ± 14 spikes/s
CCOC(=O)CC(C)O (stereo not given) [Ethyl-3-hydroxybutyrate],odor-evoked OSN spike response,[10],60.9 ± 32 spikes/s
same,odor-evoked OSN spike response,[1],133 ± 55 spikes/s
same,odor-evoked OSN spike response,[9],108 ± 45 spikes/s
same,odor-evoked OSN spike response,[3],59.2 ± 23 spikes/s
same,odor-evoked OSN spike response,[4],70.5 ± 24 spikes/s
same,odor-evoked OSN spike response,[5],167 ± 54 spikes/s
same,odor-evoked OSN spike response,[13],63.2 ± 25 spikes/s
same,odor-evoked OSN spike response,[7],85.6 ± 14 spikes/s
same,odor-evoked OSN spike response,[12],53 ± 9.4 spikes/s
same,odor-evoked OSN spike response,[6],58.3 ± 24 spikes/s
CCCCC(C)O (stereo not given) [2-hexanol],odor-evoked OSN spike response,[1],55 ± 32 spikes/s
same,odor-evoked OSN spike response,[7],61.4 ± 9.6 spikes/s
CCCCCC(=O)OCC [ethyl hexanoate],odor-evoked OSN spike response,[1],141 ± 28 spikes/s
same,odor-evoked OSN spike response,[9],77.2 ± 32 spikes/s
same,odor-evoked OSN spike response,[3],56.8 ± 31 spikes/s
same,odor-evoked OSN spike response,[5],153 ± 23 spikes/s
same,odor-evoked OSN spike response,[7],49 ± 24 spikes/s
same,odor-evoked OSN spike response,[12],66.1 ± 8.9 spikes/s
same,odor-evoked OSN spike response,[6],67.4 ± 21 spikes/s
CCCC(=O)CC [3-hexanone],odor-evoked OSN spike response,[2],59.3 ± 31 spikes/s
same,odor-evoked OSN spike response,[1],52 ± 27 spikes/s
same,odor-evoked OSN spike response,[3],51.3 ± 35 spikes/s
same,odor-evoked OSN spike response,[4],76 ± 7.4 spikes/s
same,odor-evoked OSN spike response,[6],65.5 ± 27 spikes/s
CC(=O)CCC=C(C)C [6-methyl-5-hepten-2-one],odor-evoked OSN spike response,[7],150 ± 34 spikes/s
C[C@H]1CCC[C@@]2(C)CCCC[C@]12O [geosmin],odor-evoked OSN spike response,[14],119 ± 39 spikes/s
CCCCC(C)=O [2-hexanone],odor-evoked OSN spike response,[1],52.9 ± 26 spikes/s
same,odor-evoked OSN spike response,[7],50.8 ± 8.6 spikes/s
CCOC(=O)c1ccccc1 [ethyl benzoate],odor-evoked OSN spike response,[10],69.5 ± 30 spikes/s
same,odor-evoked OSN spike response,[1],64 ± 27 spikes/s
same,odor-evoked OSN spike response,[3],105 ± 28 spikes/s
same,odor-evoked OSN spike response,[11],23.1 ± 7.8 spikes/s
same,odor-evoked OSN spike response,[6],85.5 ± 21 spikes/s
CCCCCCCC/C=C\CCCCCCCC(=O)O [Oleic acid],odor-evoked OSN spike response,[10],43.9 ± 26 spikes/s
CCCCCCO [1-hexanol],odor-evoked OSN spike response,[1],53 ± 23 spikes/s
same,odor-evoked OSN spike response,[9],176 ± 44 spikes/s
same,odor-evoked OSN spike response,[7],61.4 ± 22 spikes/s
same,odor-evoked OSN spike response,[12],239 ± 25 spikes/s
same,odor-evoked OSN spike response,[6],28.8 ± 14 spikes/s
CCCC(=O)OCC [ethyl butanoate],odor-evoked OSN spike response,[8],71.9 ± 26 spikes/s
same,odor-evoked OSN spike response,[7],68.8 ± 9.7 spikes/s
same,odor-evoked OSN spike response,[6],75.9 ± 26 spikes/s
CC(=O)OCCC(C)C [Isopentyl acetate],odor-evoked OSN spike response,[1],55.5 ± 29 spikes/s
same,odor-evoked OSN spike response,[9],73.6 ± 38 spikes/s
same,odor-evoked OSN spike response,[3],56.7 ± 36 spikes/s
same,odor-evoked OSN spike response,[6],81.4 ± 33 spikes/s
CCCCCOC(C)=O [pentyl acetate],odor-evoked OSN spike response,[2],62.6 ± 43 spikes/s
same,odor-evoked OSN spike response,[1],120 ± 29 spikes/s
same,odor-evoked OSN spike response,[9],122 ± 45 spikes/s
same,odor-evoked OSN spike response,[3],67.9 ± 29 spikes/s
same,odor-evoked OSN spike response,[5],121 ± 16 spikes/s
same,odor-evoked OSN spike response,[7],75.4 ± 13 spikes/s
same,odor-evoked OSN spike response,[12],119 ± 24 spikes/s
same,odor-evoked OSN spike response,[6],80 ± 39 spikes/s
CC(C)CCO [Isopentyl alcohol],odor-evoked OSN spike response,[9],65.8 ± 25 spikes/s
same,odor-evoked OSN spike response,[7],51.2 ± 14 spikes/s
CCCCCCOC(C)=O [Hexyl acetate],odor-evoked OSN spike response,[1],121 ± 33 spikes/s
same,odor-evoked OSN spike response,[9],88.7 ± 39 spikes/s
same,odor-evoked OSN spike response,[12],35.3 ± 18 spikes/s
same,odor-evoked OSN spike response,[6],53.3 ± 21 spikes/s
CCCC(O)CC (stereo not given) [3-hexanol],odor-evoked OSN spike response,[9],52.3 ± 27 spikes/s
same,odor-evoked OSN spike response,[7],57 ± 28 spikes/s
CCc1ccc(O)c(OC)c1 [4-Ethylguaiacol],odor-evoked OSN spike response,[1],57.6 ± 32 spikes/s
CCOC(=O)C(C)O (stereo not given) [Ethyl lactate],odor-evoked OSN spike response,[2],70.3 ± 53 spikes/s
same,odor-evoked OSN spike response,[1],129 ± 36 spikes/s
same,odor-evoked OSN spike response,[9],51.4 ± 27 spikes/s
same,odor-evoked OSN spike response,[3],66.3 ± 26 spikes/s
same,odor-evoked OSN spike response,[4],128 ± 32 spikes/s
same,odor-evoked OSN spike response,[5],156 ± 44 spikes/s
same,odor-evoked OSN spike response,[13],50 ± 22 spikes/s
same,odor-evoked OSN spike response,[7],52.6 ± 7.5 spikes/s
same,odor-evoked OSN spike response,[12],44.8 ± 12 spikes/s
same,odor-evoked OSN spike response,[6],72.4 ± 20 spikes/s
OCCc1ccccc1 [2-phenylethanol],odor-evoked OSN spike response,[9],63.9 ± 26 spikes/s
CCCOC(C)=O [propyl acetate],odor-evoked OSN spike response,[1],50 ± 27 spikes/s
same,odor-evoked OSN spike response,[9],51 ± 32 spikes/s
same,odor-evoked OSN spike response,[3],60.9 ± 37 spikes/s
same,odor-evoked OSN spike response,[6],84.2 ± 24 spikes/s
COC(=O)c1ccccc1 [methyl benzoate],odor-evoked OSN spike response,[10],55.9 ± 36 spikes/s
same,odor-evoked OSN spike response,[3],125 ± 48 spikes/s
same,odor-evoked OSN spike response,[6],86.1 ± 27 spikes/s
COc1ccccc1O [guaiacol],odor-evoked OSN spike response,[3],50.8 ± 26 spikes/s
same,odor-evoked OSN spike response,[13],73.3 ± 47 spikes/s
